Test results as given in PubChem BioAssay (Tox21).
Values joined by “and” are separate entries in the source; they are usually repeats but may differ in a detail not shown here. Equal entries are not always repeated. Inconclusive results are not listed. Where a call stands in place of a potency, no number is given. Some structures have more than one record in an assay (separate samples or runs), and their calls can disagree. Active and inactive are the calls of the source. Calls follow the shape of the full dose curve.

test: qHTS assay to identify small molecule agonists of the AP-1 signaling pathway - cell viability counter screen (AID 1159525); conditions: ME-180 (cervical carcinoma) AP-1-bla cells viability, ATP luminescence, 5 h; series mostly up to 76.8 µM; also: nearly all actives have a fitted effect of over 55% in size
Source text: National Center for Advancing Translational Sciences [NCATS]
NIH Chemical Genomics Center [NCGC]
U.S. Environmental Protection Agency [EPA]
National Institutes of Environmental Health Sciences [NIEHS]
National Toxicology Program [NTP]
U.S. Food and Drug Administration [FDA]
Activator protein-1 (AP-1), a transcription factor, plays an important role in tumor genesis by regulating genes involved in cell proliferation, differentiation, apoptosis, and angiogenesis. AP-1 activity is induced by a complex network of signaling pathways that involves extracellular signals, such as growth factors. The AP-1 protein complex formed from c-Fos and c-Jun binding to the AP-1 response element results in transcriptional activation of genes containing such elements within their promoter.
Low molecular weight molecules have been discovered and developed to modulate various components of these signaling pathways, for example, MAP kinase inhibitors. However, many points of pathway modulation remain untested due to the lack of chemical probes making this signaling locus of general interest.
Using a beta-lactamase reporter-gene under control of the AP-1 response element, a cell-based assay [CellSensor(TM) AP-1-bla ME-180 developed by Invitrogen Corp.] was used to measure EGF-induced signaling. The Tox21 10K library compounds were measured for their ability to positively modulate the action of EC50 EGF on reporter gene activity. Compounds were screened in a 15-pt titration series in 1536-well format. The cytotoxicity of the Tox21 compound library against this cell line was tested in parallel by measuring the intra cellular ATP content in the same wells.
Tox21 Assay Protocol Summary:
2500 cells/5uL in Opti-MEM medium containing 0.5% dialyzed FBS, 0.1 mM NEAA, 1 mM sodium pyruvate and 10 mM HEPES was dispensed into 1536-well black wall/clear bottom plates using a Multidrop dispenser and cells were cultured at 37 degrees Celsius overnight. Next day 23 nL of compounds dissolved in DMSO, positive controls or DMSO were delivered to each well using a pin tool. The plates were incubated at 37 degrees Celsius for 5 hours. 1 uL of LiveBLAzerTM B/G FRET substrate (Solution A+B+C+D) was added to each well using a Flying Reagent Dispenser. After incubated at room temperature for 2.5 hours the plates were measured on an EnVision plate reader at Excitation 405nm, Emission1=460nm and Emission 2=530nm. The %Activity was determined from the ratio of 460nm/530nm.
After the plates were read for Beta-Lactamase assay on Envision; 3 ul Cell Titer Glo (Promega) was added to measure the cytotoxicity and the plates were then incubated at RT in dark for 30 min. The luminescence was read on ViewLux (Perkin Elmer, Shelton, CT) using 6 sec exposure. ViewLux data was expressed as relative luminescence units.
For primary data analysis, raw plate reads for each titration point were first normalized relative to […] EGF control (100%) and DMSO only wells (basal, 0%).
For primary data analysis for viability assay, raw plate reads for each titration point were first normalized Tetra n-octyl ammonium bromide control (-100%) and DMSO (control, 100%).
Potency is read from the fitted curve at half-maximal effect.

Compound | Potency
O=S(=O)(O)O | inactive
O=c1[nH]c(=O)n(Cl)c(=O)n1Cl | inactive
Nc1ccc(-c2ccc(N)cc2)cc1 | inactive
C=CCOC(Cn1ccnc1)c1ccc(Cl)cc1Cl (stereo not given) | inactive
Nc1ccc(-c2ccc(N)c(Cl)c2)cc1Cl | inactive
O=C(O)COc1ccc(Cl)cc1Cl | inactive
O=C(O)c1nc(Cl)ccc1Cl | inactive
CCCCCCCCCCn1cc[n+](C)c1 | inactive
C1CCC(NC2CCCCC2)CC1 | inactive
CCCCCCn1cc[n+](C)c1 | inactive
CCCC[N+]1(C)CCCC1 | inactive
CC[N+](CC)(CC)CC | inactive
COc1ccccc1N | inactive
Cc1cc(Cl)ccc1OCC(=O)O | inactive
CC(=O)O | inactive
Oc1cccc2cccnc12 | 1.23 µM (active) and inactive
O=[N+]([O-])O | inactive
O=C(O)CC(O)(CC(=O)O)C(=O)O | inactive
C[N+](C)(C)Cc1ccccc1 | inactive
CCCCn1cc[n+](C)c1C | inactive

Compound | Potency
O=C(O)C(Cl)Cl | inactive
CCCC[n+]1ccc(C)cc1 | inactive and 48.7 µM (active)
OCCOc1ccccc1 | inactive
CCCCCCCCCCCCCC[P+](CCCCCC)(CCCCCC)CCCCCC | 11 µM (active) and 19.7 µM (active) and inactive
Nc1ccccc1 | inactive
C[C@]12CCC(=O)C=C1CC[C@@H]1[C@@H]2CC[C@]2(C)C(=O)CC[C@@H]12 | inactive
COP(=O)(OC)OC=C(Cl)Cl | inactive
CCNc1nc(Cl)nc(NCC)n1 | inactive
COc1ccc(N)cc1 | inactive
CCCC[n+]1cccc(C)c1 | inactive
CCC[N+]1(C)CCCC1 | inactive
CCCC[n+]1ccccc1 | inactive
Nc1ccc(Cl)cc1 | inactive
CCCCCCCCCCCCCCCCn1cc[n+](C)c1 | inactive and 21.9 µM (active)
Cc1cc(Cl)ccc1N | inactive
CC(Cl)(Cl)C(=O)O | inactive
CCCCCCCCCCCC(=O)O | inactive
CC[N+]1(C)CCCC1 | inactive
CCCCCCCCCCCCn1cc[n+](C)c1 | 49.4 µM (active) and inactive
CCOP(=S)(OCC)Oc1ccc2c(C)c(Cl)c(=O)oc2c1 | inactive
